# From the supplement of paper PMC10849652
# The full data set covers some 8,800 targets. This sample favours those with a hit. About 0.5% of all pairs of compound and target were hits. Values without a mark were called inactive.
# Key:
# Experiment in all cases: log2 fold change, soluble protein after heating vs DMSO (PISA); higher = thermal stabilisation; K562 lysate, 10 uM; active = over 0.2 and 3.5 SD of the protein, either way, in both replicates (recomputed)
# [1] = compound: Cc1cn(-c2cc(NC(=O)c3ccc(C)c(Nc4nccc(-c5cccnc5)n4)c3)cc(C(F)(F)F)c2)cn1 [nilotinib]
# Outline: (§1)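 The values are log-two fold changes in thermal stability compared with solvent controls and come from duplicates. They were obtained by TMTpro 16plex LC-MS/MS, with channel sums equalised, on the supernatant after 21,000xg for 90 min. That supernatant came from crude K562 extract at 1 mg/mL protein treated with 10 μM compound for 30 min, heated for 3 min across 48°C-58°C, pooled and brought to 0.5% NP-40 at 4°C.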
# [2] = compound: Cc1nc(Nc2n[nH]c3c2CN(C(=O)N[C@H](CN(C)C)c2ccccc2)C3(C)C)c2sccc2n1
# Outline: as §1
# [3] = compound: Cc1nc(Nc2ncc(C(=O)Nc3c(C)cccc3Cl)s2)cc(N2CCN(CCO)CC2)n1 [dasatinib]
# Outline: as §1
# [4] = compound: Cc1ncc(-c2ccnc(Nc3ccc(S(C)(=O)=O)cc3)n2)n1C(C)C
# Outline: as §1
# [5] = compound: Cn1cc(-c2ccc3c(c2)CCN3C(=O)Cc2cccc(C(F)(F)F)c2)c2c(N)ncnc21
# Outline: as §1
# [6] = compound: Cn1cc(CNCC2CCN(c3ncc(C(=O)NO)cn3)CC2)c2ccccc21 [quisinostat]
# Outline: as §1
# [7] = compound: Cn1cncc1[C@@](N)(c1ccc(Cl)cc1)c1ccc2c(c1)c(-c1cccc(Cl)c1)cc(=O)n2C [tipifarnib]
# Outline: as §1
# [8] = compound: NC(=O)Nc1cc(-c2cccc(F)c2)sc1C(=O)N[C@H]1CCCNC1
# Outline: as §1
# [9] = compound: NC(=O)c1cnc(N[C@@H]2CCCC[C@@H]2N)nc1Nc1cccc(-n2nccn2)c1
# Outline: as §1
# [10] = compound: NC1(c2ccc(-c3nc4ccn5c(=O)[nH]nc5c4cc3-c3ccccc3)cc2)CCC1
# Outline: as §1
# [11] = compound: NCC(=O)Nc1ccc(-n2nc(C(F)(F)F)cc2-c2ccc3c(ccc4ccccc43)c2)cc1
# Outline: as §1
# [12] = compound: O=C(CCCCCCC(=O)Nc1ccccc1)NO [vorinostat]
# Outline: as §1
# [13] = compound: O=C(O)c1ccc2c(c1)nc(Nc1cccc(Cl)c1)c1ccncc12 [silmitasertib]
# Outline: as §1
# [14] = compound: O=C1NC(=O)C(c2cnc3ccccn23)=C1c1cn2c3c(cc(F)cc13)CN(C(=O)N1CCCCC1)CC2
# Outline: as §1
# [15] = compound: c1cn2cc(-c3ccc4cn[nH]c4c3)nc(Nc3ccc(N4CCOCC4)cc3)c2n1 [entospletinib]
# Outline: as §1
# UniProt Q13148, sequence (Q13148 whole entry, looked up): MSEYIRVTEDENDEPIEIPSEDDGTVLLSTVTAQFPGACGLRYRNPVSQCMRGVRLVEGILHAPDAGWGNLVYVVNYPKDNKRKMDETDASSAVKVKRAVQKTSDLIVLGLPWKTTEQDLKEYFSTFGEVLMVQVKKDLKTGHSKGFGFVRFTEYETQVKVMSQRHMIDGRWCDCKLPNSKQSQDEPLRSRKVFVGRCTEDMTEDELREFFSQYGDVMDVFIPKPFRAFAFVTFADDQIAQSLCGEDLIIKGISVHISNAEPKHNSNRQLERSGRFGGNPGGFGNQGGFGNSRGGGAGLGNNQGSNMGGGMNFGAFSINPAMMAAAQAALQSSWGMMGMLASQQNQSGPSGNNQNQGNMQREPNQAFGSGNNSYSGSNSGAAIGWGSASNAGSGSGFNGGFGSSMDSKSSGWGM
# UniProt Q86US8, sequence (Q86US8 whole entry, looked up): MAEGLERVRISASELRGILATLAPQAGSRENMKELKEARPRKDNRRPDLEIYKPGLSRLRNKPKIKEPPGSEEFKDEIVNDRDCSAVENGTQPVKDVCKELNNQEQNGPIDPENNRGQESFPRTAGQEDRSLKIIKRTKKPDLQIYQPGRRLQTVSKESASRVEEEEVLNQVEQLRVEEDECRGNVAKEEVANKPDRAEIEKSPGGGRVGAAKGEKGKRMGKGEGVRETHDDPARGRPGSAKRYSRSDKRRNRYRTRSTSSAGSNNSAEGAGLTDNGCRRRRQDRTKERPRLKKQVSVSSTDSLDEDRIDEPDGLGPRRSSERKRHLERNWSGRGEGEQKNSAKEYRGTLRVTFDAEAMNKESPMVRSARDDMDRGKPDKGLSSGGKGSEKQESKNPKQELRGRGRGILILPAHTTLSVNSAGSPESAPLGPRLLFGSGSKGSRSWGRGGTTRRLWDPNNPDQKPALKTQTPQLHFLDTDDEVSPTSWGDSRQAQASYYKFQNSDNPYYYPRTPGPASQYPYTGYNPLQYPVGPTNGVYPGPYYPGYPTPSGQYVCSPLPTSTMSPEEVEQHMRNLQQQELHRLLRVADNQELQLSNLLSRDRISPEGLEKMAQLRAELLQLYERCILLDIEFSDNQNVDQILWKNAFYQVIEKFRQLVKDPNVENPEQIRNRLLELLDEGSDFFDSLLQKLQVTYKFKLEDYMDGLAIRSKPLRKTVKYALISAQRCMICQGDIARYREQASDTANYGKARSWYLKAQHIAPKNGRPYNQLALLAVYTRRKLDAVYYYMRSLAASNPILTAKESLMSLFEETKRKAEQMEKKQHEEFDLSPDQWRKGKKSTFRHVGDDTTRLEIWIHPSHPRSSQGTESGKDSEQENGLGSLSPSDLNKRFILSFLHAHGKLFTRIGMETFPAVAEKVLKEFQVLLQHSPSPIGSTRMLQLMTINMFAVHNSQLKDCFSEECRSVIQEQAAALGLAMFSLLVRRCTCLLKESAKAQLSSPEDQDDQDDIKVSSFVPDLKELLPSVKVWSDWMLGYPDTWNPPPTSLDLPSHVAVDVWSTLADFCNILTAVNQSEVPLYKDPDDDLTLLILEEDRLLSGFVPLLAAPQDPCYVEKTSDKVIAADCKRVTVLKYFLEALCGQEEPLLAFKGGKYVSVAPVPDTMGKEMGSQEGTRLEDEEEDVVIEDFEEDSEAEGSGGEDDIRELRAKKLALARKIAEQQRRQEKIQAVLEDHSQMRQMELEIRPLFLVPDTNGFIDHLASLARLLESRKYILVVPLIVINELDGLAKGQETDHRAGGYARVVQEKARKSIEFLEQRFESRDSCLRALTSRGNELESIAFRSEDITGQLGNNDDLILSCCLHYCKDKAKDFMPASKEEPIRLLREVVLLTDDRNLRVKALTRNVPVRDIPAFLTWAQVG
# UniProt Q9HBR0, sequence (Q9HBR0 whole entry, looked up): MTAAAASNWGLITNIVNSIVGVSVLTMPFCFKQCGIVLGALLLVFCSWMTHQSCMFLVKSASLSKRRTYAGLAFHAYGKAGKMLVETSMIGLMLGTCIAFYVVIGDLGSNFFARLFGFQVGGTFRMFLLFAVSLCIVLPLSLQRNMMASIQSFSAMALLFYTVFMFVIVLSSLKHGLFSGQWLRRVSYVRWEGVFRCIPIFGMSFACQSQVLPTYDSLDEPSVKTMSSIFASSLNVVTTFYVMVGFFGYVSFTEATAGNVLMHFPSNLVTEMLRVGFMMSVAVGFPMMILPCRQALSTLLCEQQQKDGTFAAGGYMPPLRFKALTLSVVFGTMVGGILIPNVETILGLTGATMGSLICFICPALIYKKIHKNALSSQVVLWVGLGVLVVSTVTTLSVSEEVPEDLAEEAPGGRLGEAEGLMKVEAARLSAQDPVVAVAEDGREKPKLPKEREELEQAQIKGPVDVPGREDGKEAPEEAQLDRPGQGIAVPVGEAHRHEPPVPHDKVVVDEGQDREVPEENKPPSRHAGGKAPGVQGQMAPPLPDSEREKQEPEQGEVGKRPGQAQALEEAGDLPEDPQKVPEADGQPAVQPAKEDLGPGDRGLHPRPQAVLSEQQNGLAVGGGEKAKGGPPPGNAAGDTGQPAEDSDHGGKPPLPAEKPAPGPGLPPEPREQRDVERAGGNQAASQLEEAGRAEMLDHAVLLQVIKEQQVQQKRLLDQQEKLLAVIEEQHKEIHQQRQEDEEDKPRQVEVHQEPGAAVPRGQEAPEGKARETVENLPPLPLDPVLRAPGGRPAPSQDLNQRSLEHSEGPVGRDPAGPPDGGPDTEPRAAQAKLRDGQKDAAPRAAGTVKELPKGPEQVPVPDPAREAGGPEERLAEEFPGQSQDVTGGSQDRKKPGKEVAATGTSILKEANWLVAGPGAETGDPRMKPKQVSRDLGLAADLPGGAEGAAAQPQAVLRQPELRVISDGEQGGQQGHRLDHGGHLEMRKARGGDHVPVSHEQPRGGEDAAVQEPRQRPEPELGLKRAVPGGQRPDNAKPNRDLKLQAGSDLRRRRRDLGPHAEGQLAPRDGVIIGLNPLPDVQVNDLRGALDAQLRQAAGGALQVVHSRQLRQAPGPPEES
# UniProt Q9H2H9, sequence (Q9H2H9 whole entry, looked up): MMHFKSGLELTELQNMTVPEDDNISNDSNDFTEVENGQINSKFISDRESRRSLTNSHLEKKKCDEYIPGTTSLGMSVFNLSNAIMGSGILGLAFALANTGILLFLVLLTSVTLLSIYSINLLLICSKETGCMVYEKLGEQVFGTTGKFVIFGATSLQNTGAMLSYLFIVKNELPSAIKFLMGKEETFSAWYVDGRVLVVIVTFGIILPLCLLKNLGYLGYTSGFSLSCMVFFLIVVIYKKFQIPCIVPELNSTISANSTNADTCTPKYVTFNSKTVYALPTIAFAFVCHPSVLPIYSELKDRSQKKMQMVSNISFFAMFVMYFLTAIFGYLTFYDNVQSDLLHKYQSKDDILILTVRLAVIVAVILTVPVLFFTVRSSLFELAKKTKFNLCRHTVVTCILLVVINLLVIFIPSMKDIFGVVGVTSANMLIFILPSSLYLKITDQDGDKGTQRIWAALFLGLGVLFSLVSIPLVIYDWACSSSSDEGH
# UniProt Q15633, sequence (Q15633 whole entry, looked up): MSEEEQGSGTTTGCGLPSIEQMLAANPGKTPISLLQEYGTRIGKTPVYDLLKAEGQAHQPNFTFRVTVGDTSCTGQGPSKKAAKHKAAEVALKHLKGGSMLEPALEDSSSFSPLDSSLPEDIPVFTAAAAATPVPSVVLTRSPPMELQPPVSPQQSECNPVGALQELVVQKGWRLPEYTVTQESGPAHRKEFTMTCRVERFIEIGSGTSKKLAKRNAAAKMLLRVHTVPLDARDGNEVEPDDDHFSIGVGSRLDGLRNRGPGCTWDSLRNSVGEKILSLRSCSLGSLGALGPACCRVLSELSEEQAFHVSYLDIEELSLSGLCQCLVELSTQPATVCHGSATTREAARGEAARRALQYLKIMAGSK
# UniProt Q9UQE7, sequence (Q9UQE7 whole entry, looked up): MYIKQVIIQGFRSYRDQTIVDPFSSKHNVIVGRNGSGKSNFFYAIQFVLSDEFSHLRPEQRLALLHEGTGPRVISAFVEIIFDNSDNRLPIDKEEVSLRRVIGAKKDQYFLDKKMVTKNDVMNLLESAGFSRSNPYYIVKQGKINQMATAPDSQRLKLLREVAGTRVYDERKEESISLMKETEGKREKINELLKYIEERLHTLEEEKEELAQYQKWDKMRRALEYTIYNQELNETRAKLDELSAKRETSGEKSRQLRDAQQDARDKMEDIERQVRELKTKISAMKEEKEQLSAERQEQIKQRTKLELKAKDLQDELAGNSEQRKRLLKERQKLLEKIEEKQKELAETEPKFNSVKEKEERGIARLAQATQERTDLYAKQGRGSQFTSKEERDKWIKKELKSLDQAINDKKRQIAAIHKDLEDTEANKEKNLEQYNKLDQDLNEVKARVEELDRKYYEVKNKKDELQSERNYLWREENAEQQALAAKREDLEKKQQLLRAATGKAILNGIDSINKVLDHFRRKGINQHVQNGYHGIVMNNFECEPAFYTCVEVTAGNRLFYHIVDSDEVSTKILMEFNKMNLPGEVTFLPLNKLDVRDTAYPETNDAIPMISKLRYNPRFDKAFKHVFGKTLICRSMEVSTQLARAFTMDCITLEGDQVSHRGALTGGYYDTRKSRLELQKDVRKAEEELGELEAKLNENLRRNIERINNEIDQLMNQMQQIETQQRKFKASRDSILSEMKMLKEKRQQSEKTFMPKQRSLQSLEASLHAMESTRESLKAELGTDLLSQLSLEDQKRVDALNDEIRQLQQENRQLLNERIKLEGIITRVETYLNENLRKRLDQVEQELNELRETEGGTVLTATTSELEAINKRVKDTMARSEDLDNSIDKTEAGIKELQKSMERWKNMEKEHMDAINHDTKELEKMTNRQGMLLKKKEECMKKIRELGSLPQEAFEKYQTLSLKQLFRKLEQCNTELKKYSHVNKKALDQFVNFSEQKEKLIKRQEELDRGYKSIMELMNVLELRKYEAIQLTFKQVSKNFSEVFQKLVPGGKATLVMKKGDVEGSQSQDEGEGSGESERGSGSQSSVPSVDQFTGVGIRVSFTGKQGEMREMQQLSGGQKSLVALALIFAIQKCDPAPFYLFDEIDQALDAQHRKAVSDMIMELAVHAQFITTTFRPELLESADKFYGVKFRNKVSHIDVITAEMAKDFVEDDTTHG
Target,log2 fold change [1],log2 fold change [2],log2 fold change [3],log2 fold change [4],log2 fold change [5],log2 fold change [6],log2 fold change [7],log2 fold change [8],log2 fold change [9],log2 fold change [10],log2 fold change [11],log2 fold change [12],log2 fold change [13],log2 fold change [14],log2 fold change [15]
TARDBP (UniProt Q13148),-0.146,-0.079,-0.005,-0.051,0.007,-0.087,-0.554 (active),0.136,0.021,0.027,0.044,-0.44 (active),0.086,-0.268,-0.027
SMYD3 (UniProt Q9H7B4),0.004,0.022,-0.101,0.01,-0.029,-0.056,0.031,0.038,0.036,-0.051,0.044,-0.202 (active),0.029,-0.003,-0.008
SLC19A1 (UniProt P41440),-0.026,0.014,0.019,-0.032,-0.017,-0.077,-0.01,-0.015,-0.027,-0.004,0.003,0.01,-0.024,-0.054,-0.002
SHKBP1 (UniProt Q8TBC3),0.055,0.098,0.117,-0.072,-0.011,-0.039,0.088,-0.016,0.007,-0.096,-0.031,-0.069,-0.06,0.01,-0.218
SPC25 (UniProt Q9HBM1),0.042,-0.02,0.002,0.03,0.046,-0.019,0,-0.01,0.002,0,0.026,-0.266 (active),0,0.016,-0.004
SRP54 (UniProt P61011),0.039,0.006,-0.021,0,0.034,0.048,-0.047,-0.001,-0.013,-0.015,0.003,-0.241 (active),0.008,0.021,-0.004
TARBP2 (UniProt Q15633),0.003,0.019,-0.038,0.005,-0.056,-0.106,-0.067,0.065,-0.029,0.056,-0.017,-0.519 (active),0.024,-0.03,-0.002
SMG6 (UniProt Q86US8),-0.067,0.028,0.048,0.079,0.082,-0.05,-0.065,0.028,0.065,0.011,0.119,-0.3 (active),0.015,-0.012,0.024
SMC4 (UniProt Q9NTJ3),-0.01,0.009,-0.03,0.016,0.003,-0.014,-0.003,0.027,0.009,-0.023,0.013,-0.296 (active),0.011,-0.015,0.009
SLC16A1 (UniProt P53985),0.044,0.043,0.137,-0.009,-0.005,-0.064,0.005,0.012,-0.028,-0.003,0.004,-0.62 (active),-0.012,-0.01,0.012
SLC38A10 (UniProt Q9HBR0),0.072,-0.073,-0.009,0.05,-0.031,-0.013,0.047,-0.039,0.01,0.023,-0.034,0.044,-0.013,0.08,0.024
SHCBP1 (UniProt Q8NEM2),-0.051,-0.024,-0.071,-0.043,0.026,-0.019,-0.035,-0.009,-0.019,-0.016,0.02,-0.37 (active),0.04,-0.009,-0.013
STK24 (UniProt B4DR80),0.031,0.298 (active),0.092,0.086,-0.005,-0.019,0.007,0.187,0.023,-0.005,0.023,0.029,-0.014,-0.033,0.001
SMC3 (UniProt Q9UQE7),0,-0.01,0.024,0.013,0.024,0.023,0.002,0,-0.003,0.016,-0.023,0.06,-0.009,-0.017,0.012
SPG11 (UniProt Q96JI7),-0.024,0.026,-0.052,0.026,0.025,-0.048,-0.007,-0.017,0.05,-0.046,-0.001,-0.399 (active),0.062,0.04,-0.098
SLC38A1 (UniProt Q9H2H9),-0.001,0.007,0.001,-0.002,-0.041,-0.123,-0.032,-0.015,0.001,-0.024,-0.015,0.099,0,0.008,-0.015
SH3GL1 (UniProt Q99961),-0.01,0.029,-0.024,0.01,-0.009,-0.046,0.015,0.004,0.006,0.033,-0.012,-0.245 (active),0,0.009,-0.004
SPATA5 (UniProt Q8NB90),0.001,0.006,-0.052,-0.002,0.011,-0.023,-0.002,0.03,0.001,-0.064,0.005,-0.247,0.048,-0.011,0.013
STAR (UniProt P49675),0.037,-0.092,0.046,-0.019,0.011,-0.041,0.203,-0.135,,-0.146,0.002,-0.044,-0.028,-0.031,-0.103
SMARCA4 isoform 4 (UniProt P51532),-0.244,-0.219,-0.037,0.037,0.035,-0.081,0.239,0.16,-0.042,0.05,,0.166,-0.198,0.119,-0.083
